Experimental data taken from PubChem BioAssay AID1159580 (chemical genetic matrix, 2015).
Hit rate of the full screen: of about 5,500 compounds, about 2,000 (36%) were called active. Inconclusive results (about 18%) are left out. Some of the results follow. Values without a mark were called inactive. Rule as the data show it: active = normalized growth mostly below about 0.91 (no sharp cut-off); inconclusive = no clear call, values can overlap the other calls; inactive = mostly above about 0.92.

Assay: chemical genetic growth profiling, strain panel (AID 1159580);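 also: tested at 20 µM; growth read once vehicle control cultures reached saturation at 30 °C; 1 = growth at the plate median or of vehicle wells; lower values mean less growth of the strain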
Conditions: growth OD
[1] = S. cerevisiae deletion strains, locus YAL013W, strain DEP1, stronger effect = lower value
[2] = S. cerevisiae deletion strains, locus YBR229C, strain ROT2, stronger effect = lower value
[3] = S. cerevisiae deletion strains, locus YDL101C, strain DUN1, stronger effect = lower value
[4] = S. cerevisiae deletion strains, locus YDR150W, strain NUM1, stronger effect = lower value
[5] = S. cerevisiae deletion strains, locus YEL061C, strain CIN8, stronger effect = lower value
[6] = S. cerevisiae deletion strains, locus YGR078C, strain PAC10, stronger effect = lower value
[7] = S. cerevisiae deletion strains, locus YHR030C, strain SLT2, stronger effect = lower value
[8] = S. cerevisiae deletion strains, locus YJR043C, strain POL32, stronger effect = lower value
[9] = S. cerevisiae deletion strains, locus YJR075W, strain HOC1, stronger effect = lower value
[10] = S. cerevisiae deletion strains, locus YKL190W, strain CNB1, stronger effect = lower value
[11] = S. cerevisiae deletion strains, locus YLR039C, strain RIC1, stronger effect = lower value
[12] = S. cerevisiae deletion strains, locus YLR262C, strain YPT6, stronger effect = lower value
[13] = S. cerevisiae deletion strains, locus YMR263W, strain SAP30, stronger effect = lower value
[14] = S. cerevisiae deletion strains, locus YNL128W, strain TEP1, stronger effect = lower value
[15] = S. cerevisiae deletion strains, locus YNL153C, strain GIM3, stronger effect = lower value
[16] = S. cerevisiae deletion strains, locus YNL322C, strain KRE1, stronger effect = lower value
[17] = S. cerevisiae deletion strains, locus YOL006C, strain TOP1, stronger effect = lower value
[18] = S. cerevisiae deletion strains, locus YPL055C, strain LGE1, stronger effect = lower value
[19] = S. cerevisiae deletion strains, locus YPL241C, strain CIN2, stronger effect = lower value

CC(C)(C)NS(=O)(=O)NC(C)(C)C
normalized growth [1]: 0.995 | normalized growth [2]: 1 | normalized growth (S. cerevisiae deletion strains, locus YCL061C, strain MRC1, stronger effect = lower value): 1.03 | normalized growth [3]: 0.977 | normalized growth [4]: 0.88 | normalized growth [5]: 1.01 | normalized growth [6]: 0.999 | normalized growth [7]: 0.952 | normalized growth (S. cerevisiae deletion strains, locus YHR087W, strain rtc3, stronger effect = lower value): 0.964 | normalized growth (S. cerevisiae deletion strains, locus YJL187C, strain SWE1, stronger effect = lower value): 0.999 | normalized growth [8]: 0.998 | normalized growth [9]: 1.02 | normalized growth [10]: 1 | normalized growth [11]: 1.02 | normalized growth (S. cerevisiae deletion strains, locus YLR058C, strain SHM2 (second series), stronger effect = lower value): 1 | normalized growth (S. cerevisiae deletion strains, locus YLR085C, strain ARP6, stronger effect = lower value): 0.999 | normalized growth [12]: 1.02 | normalized growth (S. cerevisiae deletion strains, locus YML094W, strain GIM5, stronger effect = lower value): 0.976 | normalized growth (S. cerevisiae deletion strains, locus YMR219W, strain ESC1, stronger effect = lower value): 0.995 | normalized growth [13]: 1.04 | normalized growth [14]: 0.997 | normalized growth [15]: 1.01 | normalized growth (S. cerevisiae deletion strains, locus YNL298W, strain CLA4 (second series), stronger effect = lower value): 0.973 | normalized growth [16]: 1 | normalized growth (S. cerevisiae deletion strains, locus YNR030W, strain Alg12, stronger effect = lower value): 1.01 | normalized growth [17]: 1.01 | normalized growth [18]: 0.921 | normalized growth [19]: 1.16 [resistant] (active) | normalized growth (S. cerevisiae deletion strains, locus YPR135W, strain CTF4, stronger effect = lower value): 1.02

NCC(CC(=O)O)c1ccc(Cl)s1 (stereo not given)
normalized growth [1]: 0.991 | normalized growth (S. cerevisiae deletion strains, locus YBR021W, strain FUR4, stronger effect = lower value): 0.96 | normalized growth [2]: 0.99 | normalized growth (S. cerevisiae deletion strains, locus YCL029C, strain bik1, stronger effect = lower value): 0.985 | normalized growth (S. cerevisiae deletion strains, locus YDL035C, strain GPR1, stronger effect = lower value): 0.994 | normalized growth (S. cerevisiae deletion strains, locus YDL074C, strain BRE1, stronger effect = lower value): 1.02 | normalized growth [3]: 0.992 | normalized growth (S. cerevisiae deletion strains, locus YDL134C, strain PPH21, stronger effect = lower value): 0.982 | normalized growth (S. cerevisiae deletion strains, locus YDL185W, strain tfp1, stronger effect = lower value): 0.978 | normalized growth (S. cerevisiae deletion strains, locus YDL192W, strain arf1, stronger effect = lower value): 0.987 | normalized growth (S. cerevisiae deletion strains, locus YDR101C, strain arx1, stronger effect = lower value): 0.998 | normalized growth [4]: 1 | normalized growth (S. cerevisiae deletion strains, locus YDR162C, strain NBP2, stronger effect = lower value): 1.03 | normalized growth (S. cerevisiae deletion strains, locus YDR318W, strain mcm21, stronger effect = lower value): 0.968 | normalized growth (S. cerevisiae deletion strains, locus YDR388W, stronger effect = lower value): 0.99 | normalized growth (S. cerevisiae deletion strains, locus YDR502C, strain sam2, stronger effect = lower value): 0.996 | normalized growth [5]: 0.994 | normalized growth (S. cerevisiae deletion strains, locus YER110C, stronger effect = lower value): 0.979 | normalized growth (S. cerevisiae deletion strains, locus YER155C, strain BEM2, stronger effect = lower value): 1 | normalized growth (S. cerevisiae deletion strains, locus YER167W, strain BCK2, stronger effect = lower value): 0.973 | normalized growth (S. cerevisiae deletion strains, locus YGL078C, strain dbp3, stronger effect = lower value): 0.995 | normalized growth (S. cerevisiae deletion strains, locus YGL086W, strain mad1, stronger effect = lower value): 0.958 | normalized growth (S. cerevisiae deletion strains, locus YGL248W, strain PDE1, stronger effect = lower value): 0.987 | normalized growth [6]: 0.994 | normalized growth (S. cerevisiae deletion strains, locus YGR135W, strain pre9, stronger effect = lower value): 0.974 | normalized growth (S. cerevisiae deletion strains, locus YGR229C, strain SMI1, stronger effect = lower value): 0.958 | normalized growth (S. cerevisiae deletion strains, locus YGR252W, strain gcn5, stronger effect = lower value): 0.926 | normalized growth [7]: 0.989 | normalized growth (S. cerevisiae deletion strains, locus YHR079C, strain IRE1 (second series), stronger effect = lower value): 0.992 | normalized growth (S. cerevisiae deletion strains, locus YHR094C, strain hxt1, stronger effect = lower value): 0.991 | normalized growth (S. cerevisiae deletion strains, locus YHR129C, strain ARP1, stronger effect = lower value): 0.99 | normalized growth (S. cerevisiae deletion strains, locus YHR200W, strain rpn10, stronger effect = lower value): 0.978 | normalized growth (S. cerevisiae deletion strains, locus YIL066C, strain RNR3, stronger effect = lower value): 0.979 | normalized growth (S. cerevisiae deletion strains, locus YIL073C, strain SPO22, stronger effect = lower value): 0.959 | normalized growth (S. cerevisiae deletion strains, locus YIL125W, strain kgd1, stronger effect = lower value): 1.01 | normalized growth (S. cerevisiae deletion strains, locus YIR030C, strain dcg1, stronger effect = lower value): 0.993 | normalized growth (S. cerevisiae deletion strains, locus YJL095W, strain BCK1, stronger effect = lower value): 0.991 | normalized growth (S. cerevisiae deletion strains, locus YJL134W, strain LCB3, stronger effect = lower value): 0.989 | normalized growth (S. cerevisiae deletion strains, locus YJL168C, strain set2, stronger effect = lower value): 0.996 | normalized growth (S. cerevisiae deletion strains, locus YJL187C, strain SWE1 (second series), stronger effect = lower value): 0.999 | normalized growth [8]: 0.964 | normalized growth [9]: 1.06 | normalized growth (S. cerevisiae deletion strains, locus YKL009W, strain mrt4, stronger effect = lower value): 1 | normalized growth (S. cerevisiae deletion strains, locus YKL068W, stronger effect = lower value): 0.989 | normalized growth (S. cerevisiae deletion strains, locus YKL085W, strain MDH1 (second series), stronger effect = lower value): 1.02 | normalized growth (S. cerevisiae deletion strains, locus YKL085W, strain MDH1, stronger effect = lower value): 1.02 | normalized growth [10]: 0.997 | normalized growth (S. cerevisiae deletion strains, locus YKR001C, strain vps1, stronger effect = lower value): 0.947 | normalized growth [11]: 1.01 | normalized growth (S. cerevisiae deletion strains, locus YLR058C, strain SHM2, stronger effect = lower value): 0.985 | normalized growth (S. cerevisiae deletion strains, locus YLR102C, strain apc9, stronger effect = lower value): 0.998 | normalized growth [12]: 1.03 | normalized growth (S. cerevisiae deletion strains, locus YLR268W, strain sec22, stronger effect = lower value): 0.988 | normalized growth (S. cerevisiae deletion strains, locus YLR330W, strain CHS5, stronger effect = lower value): 0.993 | normalized growth (S. cerevisiae deletion strains, locus YLR342W, strain FKS1 (second series), stronger effect = lower value): 0.978 | normalized growth (S. cerevisiae deletion strains, locus YLR371W, strain rom2, stronger effect = lower value): 0.986 | normalized growth (S. cerevisiae deletion strains, locus YLR418C, strain cdc73, stronger effect = lower value): 0.914 | normalized growth (S. cerevisiae deletion strains, locus YML016C, strain PPZ1, stronger effect = lower value): 0.984 | normalized growth (S. cerevisiae deletion strains, locus YML032C, strain rad52, stronger effect = lower value): 0.963 | normalized growth (S. cerevisiae deletion strains, locus YML124C, strain tub3, stronger effect = lower value): 0.979 | normalized growth (S. cerevisiae deletion strains, locus YMR078C, strain ctf18, stronger effect = lower value): 0.989 | normalized growth (S. cerevisiae deletion strains, locus YMR223W, strain ubp8, stronger effect = lower value): 0.958 | normalized growth [13]: 1.01 | normalized growth (S. cerevisiae deletion strains, locus YMR307W, strain GAS1, stronger effect = lower value): 0.959 | normalized growth (S. cerevisiae deletion strains, locus YNL067W, strain RPL9B, stronger effect = lower value): 1.02 | normalized growth [14]: 1.02 | normalized growth [15]: 1.02 | normalized growth (S. cerevisiae deletion strains, locus YNL233W, strain BNI4, stronger effect = lower value): 0.989 | normalized growth (S. cerevisiae deletion strains, locus YNL250W, strain rad50, stronger effect = lower value): 0.995 | normalized growth (S. cerevisiae deletion strains, locus YNL271C, strain bni1, stronger effect = lower value): 0.988 | normalized growth (S. cerevisiae deletion strains, locus YNL298W, strain CLA4, stronger effect = lower value): 0.988 | normalized growth (S. cerevisiae deletion strains, locus YNL307C, strain MCK1, stronger effect = lower value): 0.954 | normalized growth [16]: 0.999 | normalized growth (S. cerevisiae deletion strains, locus YNR052C, strain pop2, stronger effect = lower value): 0.981 | normalized growth [17]: 0.973 | normalized growth (S. cerevisiae deletion strains, locus YOL012C, strain htz1): 1.87 | normalized growth (S. cerevisiae deletion strains, locus YOL147C, strain pex11, stronger effect = lower value): 0.998 | normalized growth (S. cerevisiae deletion strains, locus YOR061W, strain CKA2, stronger effect = lower value): 0.997 | normalized growth (S. cerevisiae deletion strains, locus YOR069W, strain VPS5, stronger effect = lower value): 0.983 | normalized growth (S. cerevisiae deletion strains, locus YOR136W, strain idh2, stronger effect = lower value): 0.981 | normalized growth (S. cerevisiae deletion strains, locus YOR144C, strain elg1, stronger effect = lower value): 0.987 | normalized growth (S. cerevisiae deletion strains, locus YOR184W, strain ser1, stronger effect = lower value): 0.94 | normalized growth (S. cerevisiae deletion strains, locus YOR316C, strain cot1, stronger effect = lower value): 0.992 | normalized growth [18]: 1.05 | normalized growth [19]: 0.993 | normalized growth (S. cerevisiae deletion strains, locus YPR119W, strain clb2, stronger effect = lower value): 0.994 | normalized growth (S. cerevisiae deletion strains, locus YPR141C, strain kar3, stronger effect = lower value): 0.982 | normalized growth (S. cerevisiae deletion strains, locus YPR163C, strain tif3, stronger effect = lower value): 0.991 | normalized growth (S. cerevisiae deletion strains, locus YPR167C, strain met16, stronger effect = lower value): 0.99 | normalized growth (S. cerevisiae deletion strains, strain wtn01, stronger effect = lower value): 0.988 | normalized growth (S. cerevisiae strains, strain wild type, stronger effect = lower value): 0.979
